Molecules are shown by their SMILES. Screen size: about 220,000 compounds; about 970 (0.44%) were called active. No stated cut-off is given here; in the data, active means activation above about 27%; inactive means the rest. Many of the other results were omitted from the sample, so actives are more common in it than they were.

In this assay the target is Neuropeptide Y receptor type 2 (Homo sapiens) (UniProt P49146). Description: NPY-Y2 potentiators or agonists, primary screen, cell-based (AID 1359).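 Further: cells stimulated with NPY near EC25 plus isoproterenol at EC100; 0% = vehicle plus submaximal agonist and 100% = vehicle plus saturating agonist.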 As to conditions: cells expressing NPY-Y2, potentiator/agonist read-out; at 3.6 µM; active compounds read high.
Neuropeptide Y receptor type 2 (Homo sapiens), sequence (P49146 whole entry, looked up): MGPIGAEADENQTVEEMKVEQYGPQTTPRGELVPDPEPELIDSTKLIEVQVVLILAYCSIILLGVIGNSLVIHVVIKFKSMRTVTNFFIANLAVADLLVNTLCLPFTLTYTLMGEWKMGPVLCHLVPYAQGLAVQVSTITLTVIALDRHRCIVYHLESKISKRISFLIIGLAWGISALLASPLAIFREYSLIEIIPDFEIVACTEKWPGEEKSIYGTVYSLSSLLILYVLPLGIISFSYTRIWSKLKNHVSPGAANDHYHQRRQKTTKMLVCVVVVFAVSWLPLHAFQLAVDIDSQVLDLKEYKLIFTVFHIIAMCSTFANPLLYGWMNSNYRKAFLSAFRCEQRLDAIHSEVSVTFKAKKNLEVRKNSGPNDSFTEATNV
For `CC1(C)Cc2c(C#N)c(N3CCNCC3)nc(-c3ccco3)c2CS1`, the activation was 54.8% (active).

For `CCCCCCCCCCCCn1ccc(=N)cc1`, the activation is -3.31% (inactive). For `CN(C)P(=S)(Nc1ccccc1)C(Cl)(Cl)Cl` (stereo not given), the activation was 3.95% (inactive).

`Cn1c(O)c(C(=Nc2ccc(F)cc2)c2ccccc2)c(=O)n(C)c1=O`: the activation was -10.2% (inactive).

On to `CCN1CC2C3CCC(C)(O3)C2C1` (stereo not given), for which the activation was 3.85% (inactive).

For the origin of these results see PubChem BioAssay AID1359 (The Scripps Research Institute Molecular Screening Center, 2008).
